In PubChem BioAssay AID2280 (The Scripps Research Institute Molecular Screening Center, 2010):
About 1,400 (0.44%) of roughly 320,000 compounds were called active. The sample holds actives, similar compounds and a random draw of the others, so the mix is not that of the screen.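 The calls were made as follows: active = percent inhibition above a per-plate cutoff, the plate mean of test compounds plus 3 SD (cut at about 30% in these data); inactive = the rest.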

Target: Female germline-specific tumor suppressor gld-1 (Caenorhabditis elegans) (UniProt Q17339)
Assay: small molecules blocking C. elegans GLD-1 RNA recognition – biochemical, fluorescence polarization, primary screen (AID 2280);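 also: 0% = DMSO wells with GLD-1 and probe and 100% = wells lacking GLD-1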
Settings: purified GLD-1 + fluorescein TGE RNA, at 5.96 µM, active compounds read high

Sequence of Female germline-specific tumor suppressor gld-1 (Caenorhabditis elegans) (Q17339 whole entry, looked up): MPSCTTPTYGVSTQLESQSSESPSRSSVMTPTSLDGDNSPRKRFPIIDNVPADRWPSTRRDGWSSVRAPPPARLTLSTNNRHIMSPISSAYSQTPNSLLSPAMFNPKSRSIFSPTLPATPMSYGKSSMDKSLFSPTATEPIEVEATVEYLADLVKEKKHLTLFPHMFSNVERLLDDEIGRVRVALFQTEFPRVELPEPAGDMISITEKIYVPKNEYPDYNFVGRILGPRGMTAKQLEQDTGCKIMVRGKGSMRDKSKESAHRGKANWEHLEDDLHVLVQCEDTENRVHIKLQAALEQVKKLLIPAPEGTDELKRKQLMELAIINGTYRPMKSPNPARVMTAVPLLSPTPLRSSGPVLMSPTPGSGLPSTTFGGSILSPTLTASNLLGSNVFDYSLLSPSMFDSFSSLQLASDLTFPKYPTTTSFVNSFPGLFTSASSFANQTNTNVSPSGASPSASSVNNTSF

inhibition, active:
COc1ccc(Nc2ccc([N+](=O)[O-])cn2)cn1 44.7%, CCCn1c(C2CCCN2c2nc(-c3ccc(C)cc3)cs2)nc2cc(Cl)c(N3CCCCC3)cc21 (configuration not stated) 34.6%, COCCNC(=O)Nc1ccc2nc(-c3ccco3)c(-c3ccco3)nc2c1 69.3%, COc1ccc(Nc2nc(-c3cccnc3)nc3ccccc23)cn1 100%, CC1=CC2=NC(=O)/C(=C/c3coc4ccccc4c3=O)C(=N)N2O1 32.9%, CCCC1OC23CCCCC2C(C#N)(C#N)C1(C#N)C(=N)O3 (configuration not stated) 63.5%, C[n+]1ccc(/C=C/c2c[nH]c3ccccc23)cc1 55.5%, CCCN1CC=C2C(C#N)=C(N)C(C#N)(C#N)C(c3cc(OC)ccc3OC)C2C1 (configuration not stated) 49%, O=C1c2ccccc2-c2ncnc3c(N4CCOCC4)cc(N4CCOCC4)c1c23 47.9%, COc1ccc(-c2onc3ccc(C(C)=O)cc23)cc1 169%, COc1ccc(N2CC(C(=O)NCCN3C(=O)S/C(=C\c4cccnc4)C3=O)CC2=O)c(OC)c1 (configuration not stated) 118%, Oc1ccc2ccccc2c1N=Nc1nccs1 33.5%, COCCn1c(N)c(NCc2ccccc2)c(=O)[nH]c1=O 94.7%, COc1ccc(-c2nc(CS(=O)CC(=O)NCc3ccccn3)c(C)o2)cc1 (configuration not stated) 81.7%, CCOc1cc(C2C(C(=O)OC)=CN(C3CCCC3)C=C2C(=O)OC)cc(Br)c1O 44.7%, CCN1CC=C2C(C#N)=C(N)C(C#N)(C#N)[C@H](c3ccoc3)[C@H]2C1 106%, Cc1ccc(/C=N/NC(=O)COc2ccccc2-c2ccccc2)cc1 52.5%

inhibition, inactive:
N/C(=N\OC(=O)CCn1cccc(C(F)(F)F)c1=O)c1ccc(OC(F)(F)F)cc1 -1.66%, FC(F)(F)c1cccc(Nc2ncnc3ccccc23)c1 8.73%, O=S(=O)(c1ccc(-c2ccno2)s1)N1CCCCC1 0.96%, COc1ccc(C2C(C#N)=C(N)N(c3ncn[nH]3)C3=C2C(=O)CCC3)cc1 (configuration not stated) 2.28%, O=S(=O)(NCc1cccnc1)c1ccc(Br)s1 2.39%, Cc1ccccc1SCC(=O)OCC(=O)N1CC(=O)Nc2ccccc21 1.92%, O=C(c1cnccn1)N1CCN(S(=O)(=O)c2cccc(Cl)c2)CC1 3.23%, CCCC(C(=O)n1nc(C)cc1C)C(NS(=O)(=O)c1ccc(C)cc1)c1ccccc1 (configuration not stated) 2.32%, CC[C@]1(O)CC2CN(CCc3c([nH]c4ccccc34)[C@@](C(=O)OC)(c3cc4c(cc3OC)N(C=O)[C@H]3[C@@](O)(C(=O)OC)[C@H](OC(C)=O)[C@]5(CC)C=CCN6CC[C@]43[C@@H]65)C2)C1 (some centres not stated) 8%, Cc1ccc(S(=O)(=O)N2CCC3(CC2)OCCO3)c(C)c1 -2.29%, NC(=O)c1ccc(-c2csnn2)cc1 -0.25%, COC(=O)C1=C(NC(=O)C(C)(C)C)CCS1 5.48%, CN1CCN(c2ccccc2NC(=O)COc2ccc(C3CCCCC3)cc2)CC1 2.44%, CCOC(=O)c1c(N)nn(C(=O)c2ccccc2)c1-c1ccccc1 7.39%, COc1ccc(-c2nc(CS(=O)CC(=O)NCc3ccccc3)c(C)o2)cc1OC (configuration not stated) -5.15%, Cc1cc(N2CCN(S(=O)(=O)c3ccc(C)c(C)c3)CC2)c2ccccc2n1 1.62%, COc1ccc(OC)c(C(=O)c2ccc(C(=O)N3CCN(Cc4csc(C)n4)CC3)cc2)c1 -0.78%, CC(C)(C)NC(=O)CN1CCC(NC(=O)C23CC4CC(CC(C4)C2)C3)CC1 -2.46%, COc1ccc2c(CC(=O)N3CCc4cc(OC)c(OC)cc4C3)coc2c1 5.21%, C=CCN1C=C2C(=O)C(C)(OC(=O)CCc3ccccc3)C(=O)C=C2C=C1c1ccc(C#N)cc1 (configuration not stated) 18.7%, CC(C)c1ccc(C2C(C(=O)c3ccco3)=C(O)C(=O)N2CC2CCCO2)cc1 (configuration not stated) 4.96%, C[C@H](NC(=O)c1nc[nH]c1C(=O)N[C@@H](C)C(=O)OC(C)(C)C)C(=O)OC(C)(C)C 0.74%, CCCn1c(C(C)Nc2nc(-c3ccc(C)cc3)cs2)nc2cc(Cl)c(N3CCCCC3)cc21 (configuration not stated) 2.12%, CCOC(=O)N1CCN(c2cc(C)c([N+](=O)[O-])cc2F)CC1 -3.69%, C[C@@H]1CC[C@@]2(OC1)O[C@H]1C[C@H]3[C@@H]4CC=C5C[C@@H](O)[C@H](O)C[C@]5(C)C4CC[C@]3(C)[C@H]1[C@@H]2C (some centres not stated) -7.94%, COc1ccc(/C=C(\C#N)c2c[nH]c3ccccc23)cc1 8.67%, COC(=O)C1=CN(Cc2ccc(OC)cc2)C=C(C(=O)OC)C1c1ccc(O)c(OC)c1 4.18%, C/C(=N\N=C(N)N)c1ccc(Cl)cc1 -0.39%, CN(C(=O)COC(=O)c1cc(-c2ccco2)nc2ccccc12)C1CCS(=O)(=O)C1 (configuration not stated) 24.7%, O=C(Nc1ccccc1)N1CCN(C(=O)Nc2ccccc2)CC1 3.08%, Cc1ccccc1Nc1nc(N)nc(CN2CCN(c3ccccn3)CC2)n1 2.81%, O=[N+]([O-])c1cc(S(=O)(=O)Nc2cccc(Cl)c2)ccc1N=Nc1c(O)[nH]c2ccccc12 0.17%, CCN1CCN(c2ccc(S(=O)(=O)N3CCCCC3)cc2NC(=O)Cc2c(Cl)cccc2Cl)CC1 -0.26%, COC(=O)c1cn(C)c2ccc(S(=O)(=O)N3CC(C)CC(C)C3)cc2c1=O (configuration not stated) 3.86%, COc1ccc(Cl)cc1NC(=O)COC(=O)c1ccc(Br)o1 -3.63%, CCN(c1ccc2c(c1)OCO2)S(=O)(=O)c1cc(Br)cc2c1N(C(=O)C1CC1)CC2 2.82%, CC(C)(C)CN1CCNC(=O)C1CC(=O)NC1Cc2ccccc2C1 (configuration not stated) 8.53%, Cc1cccc(N=C2NC(=O)CS2)c1C 5.66%, CC(c1cccnc1)N(CCN(C)C)C(=O)Nc1ccc(Cl)c(Cl)c1 (configuration not stated) -1.61%, Cc1ccc(S(=O)(=O)N2CCOCC2)cc1C(=O)OC1CCCCC1=O (configuration not stated) -3.51%, Cc1csc(/N=C/N(C)C)c1C#N 7.85%, O=S(=O)(c1ccc(Cl)cc1)N1CCCN(c2ccc(C(F)(F)F)cn2)CC1 3.79%, O=C(OCCOCn1cc(Br)c(=O)[nH]c1=O)c1ccccc1 5.67%, CC1CCCCC1NC(=O)Cn1c(=O)cnc2ccccc21 (configuration not stated) -4.13%, O=C1NCCn2nc3ccccc3c21 -0.55%, CCCCCCn1c(CN2CCCC(C)C2)nc2c1c(=O)n(C)c(=O)n2C (configuration not stated) 9.13%, CC(C(=O)NCC1CCCCC1)N(C)Cc1cccc(Cl)c1 (configuration not stated) 4.56%, CNC(=S)NNC(=O)c1cccn(Cc2ccccc2)c1=O 3.04%, O=C(CCN1CCc2ccccc2C(O)(c2ccccc2)C1)c1ccc2c(c1)OCCO2 (configuration not stated) 8.71%, CC(C)(C)C(=O)CSc1ccc(S(=O)(=O)N2CCCC2)cn1 4.63%, O=C1c2ccccc2C(=O)c2c1cccc2N1CCN(C/C=C/c2ccccc2)CC1 9.38%, COc1ccccc1C(=O)NCCC(=O)NCC(c1ccco1)N1CCCCC1 (configuration not stated) 3.67%, COCCN1C=C2C(=O)C(C)(OC(=O)C3CCCC3)C(=O)C=C2C=C1c1ccsc1 (configuration not stated) 23.1%, COc1ccc(C(=O)NCCNc2ccc([N+](=O)[O-])cn2)cc1 9.44%, O=C(CN1CCOC1=O)N1CCCC(Nc2ccc(F)c(F)c2)C1 (configuration not stated) -0.97%, CC1CCCC(NC(=O)c2cccc(N3CCCC3=O)c2)C1C (configuration not stated) 2.8%, COc1cccc(NC(=O)C(=O)c2cn(CC(=O)N3CCOCC3)c3ccccc23)c1 9.65%, CCN1CCC2(CCN(Cc3cn[nH]c3-c3ccc(OC)c(F)c3)C2)C1 (configuration not stated) 6.39%, CC1(OC(=O)C2CCCC2)C(=O)C=C2C=C(c3ccc(C#N)cc3)OC=C2C1=O (configuration not stated) 17.8%, CC(=O)Nc1nc2ccccc2n1Cc1ccc(C)cc1 0.42%, COc1ccc(/C=C/C(=O)c2cc(Br)ccc(=O)c2O)cc1 -9.08%, O=[N+]([O-])/C=C/c1ccc2c(ccn2Cc2ccccc2)c1 7.04%, COc1cccc(-c2nc(CS(=O)CC(=O)NCc3ccc(F)cc3)c(C)o2)c1 (configuration not stated) -0.05%, Cc1ccc(OCCNC(=O)CNC(=O)c2ccc(C)c(C)c2)cc1 -0.98%, CCCCN(C(=O)CSCC(=O)Nc1ccc(OC)cc1)c1c(N)n(CCC)c(=O)[nH]c1=O 4.96%, COc1cc(S(=O)(=O)N2CCN(C(=O)C3CC3)CC2)ccc1NC(C)=O 3.97%, Cc1ccc(N(Cc2cc(=O)[nH]c3ccccc23)C(=O)CCl)cc1 0.28%, CS(=O)(=O)c1ccc(C(=O)NNC(=O)c2cccs2)cc1 1.25%, c1ccc(-n2nnnc2N2CCOCC2)cc1 -16.6%, CC1CCN(C(=O)Cn2nnnc2CN2CCOCC2)CC1 0.79%, COc1cc(OC)cc(-c2c(C#Cc3ccsc3)c3cc(-c4ccc(OC)cc4F)ccc3n2C)c1 -36.1%, CCCCNc1c(-c2cccc(Sc3ccc(OC)cc3)c2)nc2ccccn12 2.4%, CC(C)(C)c1ccc(Cn2nnc3c(=O)[nH]c(C4CCCN(C(=O)c5ccco5)C4)nc32)cc1 (configuration not stated) 4.28%, COc1ccccc1C(=O)Nc1nc2nc(-c3ccccc3)cc(=O)n2[nH]1 0.62%, CCOc1cc(/C=C2/N=C(c3ccc(C(C)(C)C)cc3)OC2=O)cc(Cl)c1OS(C)(=O)=O 4.12%
